# Reference: PubChem BioAssay
# Active and inactive are the calls of the source.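 The calls were made as follows, unless noted: active = compound that reduces growth-factor-driven endothelial tube area in a mixed cell culture, no cutoff stated; inactive = the rest.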
# Legend:
# [1] = Wnt pathway potentiators raising nuclear beta-catenin – imaging, WNT3A-conditioned medium, mouse C2C12, NPC library, primary screen (AID 1117326; in the data active = nuclear beta-catenin stimulation mostly above about 4.2%, no sharp cut-off; inactive = mostly below about 10%; also: reference of the scale not given here); settings: stronger effect = higher value
# [2] = stimulators of insulin release from INS-1E, primary screen, cell-based, 5 mM glucose, NPC library (AID 1117329;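 active = compound raises insulin release from rat beta cells at 5 mM glucose, no numeric limit stated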; also: reference of the scale not given here); settings: rat INS-1E insulin secretion, at 10 µM, stronger effect = higher value
# [3] = growth inhibition of GSK3B-pretreated HCT116 cells – cell-based, CellTiter-Glo, 0.2 to 20 µM (AID 1117336;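 active = compounds lowering colon cancer cell viability after pretreatment blocking the GSK3B kinase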); settings: HCT116 viability after GSK3B inhibitor, at 20 µM, stronger effect = higher value
# [4] = inhibition of endothelial tube formation, primary screen, imaging, VEGF stimulated, CD31 staining, tube area, NPC library (AID 1117340); settings: VEGF-stimulated ADSC/ECFC co-culture, at 10 µM, stronger effect = higher value
# [5] = GLP1 release stimulators, primary, NCI-H716, NPC library (AID 1117341;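 active = compound raises GLP1 secretion from the human gut endocrine cells, with no numeric limit stated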; also: reference of the scale not given here); settings: NCI-H716 cells, at 10 µM, stronger effect = higher value
# [6] = HCT116 colon cancer cell growth inhibition, primary screen, CellTiter-Glo luminescence, NPC library (AID 1117342;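 active = compounds that lower survival of HCT116 colon cancer cells in the luminescence readout, no numeric limit stated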); settings: at 20 µM (top of the series)
# [7] = reduced SW480 viability measured with CellTiter-Glo, NPC library, primary (AID 1117343;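 active = compounds that lower viability of the colon cancer cells in the luminescence readout, with no numeric limit stated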); settings: CellTiter-Glo luminescence; at 20 µM (top of the series)
# [8] = NPC library primary testing for decreased DLD-1 cell viability via CellTiter-Glo (AID 1117346;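 active = compounds that lower survival of DLD-1 colon cancer cells in the luminescence readout, no cutoff given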); settings: DLD-1 viability, CellTiter-Glo luminescence; at 20 µM (top of the series)
Structure (SMILES),nuclear beta-catenin stimulation ([1]; at 10 µM),"nuclear beta-catenin stimulation ([1]; stimulation, at 2 µM) [%]",insulin secretion stimulation [2],viability decrease [3],tube area decrease [4],GLP1 secretion stimulation [5],inhibition of viability [6],viability decrease (inhibition) [7],viability decrease (inhibition) [8]
Cc1nc(C2CCCCC2)c(-c2ccc(S(N)(=O)=O)c(F)c2)o1,2.5% (inactive),4.1,1.4% (inactive),21% (inactive),24% (inactive),1.8% (inactive),-0.63% (inactive),6.3% (inactive),3.1% (inactive)
CCNC(=O)NCCCOc1cccc(CN2CCCCC2)c1,-0.4% (inactive),-1.5,4.7% (inactive),1.2% (inactive),0.6% (inactive),-0.5% (inactive),5% (inactive),-19.1% (inactive),-12.6% (inactive)
COc1ccc([C@@H]2Sc3ccccc3NC(=O)[C@@H]2O)cc1,7.8% (inactive),0.6,2.8% (inactive),77.6% (active),57.7% (active),2.6% (inactive),96.6% (active),87.2% (active),67.4% (active)
N[C@H](C(=O)O)c1ccc(O)cc1,2.5% (inactive),3.1,5.2% (inactive),-0.7% (inactive),-7.9% (inactive),-2.9% (inactive),6% (inactive),13.1% (inactive),-2.7% (inactive)
C/C(=N\O)c1ccc(OCC(=O)N2CCCCC2)cc1,0.1% (inactive),-1.1,3.05% (inactive),17.3% (inactive),-6.2% (inactive),0.1% (inactive),13.8% (inactive),-2.5% (inactive),-0.4% (inactive)
CCCCCCCCCCCCCCCCCCCCCC(=O)Nc1ccn([C@@H]2O[C@H](CO)[C@@H](O)[C@H]2O)c(=O)n1,4.1% (inactive),-0.9,3.05% (inactive),48.1% (inactive),51.7% (active),-1.6% (inactive),39.5% (inactive),40.5% (inactive),15% (inactive)
C/C(=C(/OCCOc1ccc(Cl)cc1)c1ccc(Cl)cc1Cl)n1ccnc1,3.9% (inactive),1.3,-0.7% (inactive),102% (active),109% (active),4.1% (inactive),102% (active),143% (active),105% (active)
O=P(O)(O)C(Sc1ccc(Cl)cc1)P(=O)(O)O,1.7% (inactive),1.6,3.9% (inactive),-2.7% (inactive),1% (inactive),-2.7% (inactive),4.3% (inactive),2.6% (inactive),2% (inactive)
CCOC(=O)N1CCC(Nc2ccc(Cl)cc2N)CC1,5.3% (inactive),4.4,0.6% (inactive),0.9% (inactive),41.4% (active),-4.9% (inactive),32.5% (inactive),27.8% (inactive),-12.2% (inactive)
Cc1onc(-c2ccccc2Cl)c1C(=O)Cl,-1.6% (inactive),-0.5,0.3% (inactive),-16.4% (inactive),0.4% (inactive),0.1% (inactive),0.4% (inactive),26.4% (inactive),14.3% (inactive)
NC(=O)COCCN1CCN(C(c2ccccc2)c2ccc(Cl)cc2)CC1 (stereo not given),-0.4% (inactive),1.4,1.7% (inactive),-1.7% (inactive),9.8% (inactive),2.2% (inactive),7.4% (inactive),-24.9% (inactive),-5.9% (inactive)
NC(=Nc1ccccc1)Nc1ccccc1,0.2% (inactive),1.4,13.9% (inactive),24.6% (inactive),10.1% (inactive),2.8% (inactive),-1% (inactive),77.3% (active),75.2% (active)
OC[C@H]1O[C@@H]2O[C@H]3[C@H](O)[C@@H](O)[C@@H](O[C@H]4[C@H](O)[C@@H](O)[C@@H](O[C@H]5[C@H](O)[C@@H](O)[C@@H](O[C@H]6[C@H](O)[C@@H](O)[C@@H](O[C@H]7[C@H](O)[C@@H](O)[C@@H](O[C@H]8[C@H](O)[C@@H](O)[C@@H](O[C@H]1[C@H](O)[C@H]2O)O[C@@H]8CO)O[C@@H]7CO)O[C@@H]6CO)O[C@@H]5CO)O[C@@H]4CO)O[C@@H]3CO,0.1% (inactive),0.5,1.1% (inactive),-5.9% (inactive),2.3% (inactive),-1.9% (inactive),1.17% (inactive),21% (inactive),-3.7% (inactive)
C[C@@H](O)[C@H]1C(=O)N2C(C(=O)[O-])=C(SC3Cn4cnc[n+]4C3)[C@H](C)[C@H]12 (stereo not given in full),-0.3% (inactive),-2.1,6.4% (inactive),-16.5% (inactive),-9.3% (inactive),0.8% (inactive),15.4% (inactive),-6.5% (inactive),5.3% (inactive)
C=C1C(=C/C=C2\CCC[C@]3(C)[C@@H]([C@H](C)/C=C/[C@@H](O)C4CC4)CC[C@@H]23)C[C@@H](O)C[C@@H]1O,2.6% (inactive),4.1,4.15% (inactive),103% (active),19.7% (inactive),3.9% (inactive),82% (active),111% (active),92.9% (active)
